Assay outcomes as filed in PubChem BioAssay.
The list is not random: actives were taken first. Their share in the collection is about 3.3%.
DNA Pol III inh: DNA polymerase III holoenzyme inhibition; reconstituted DNA polymerase III holoenzyme replication, biochemical; Potency, µM (doses to about 57.1 µM); 0.25% of 71,000 active; AID 603
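Reconstituted *E. coli* holoenzyme (0.35 nM Pol III, 1 nM beta, 154 nM SSB, 2 nM primase) was preincubated with compound for 15 min at RT. Synthesis on 1.4 nM ssM13Gori ran 35 min, then was stopped with PicoGreen/EDTA and read as dsDNA fluorescence.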
BRCT PPI green: inhibitors of human BRCA1 BRCT-phosphoprotein interaction (green fluorophore) | P38398 | 0.05% of 75,000 active | BRCA1 BRCT-phosphopeptide binding, green fluorescence polarization | Potency, µM (titrated, usually from 76.9 µM), hits mostly inhibitors
Target sequence (P38398 whole entry, looked up): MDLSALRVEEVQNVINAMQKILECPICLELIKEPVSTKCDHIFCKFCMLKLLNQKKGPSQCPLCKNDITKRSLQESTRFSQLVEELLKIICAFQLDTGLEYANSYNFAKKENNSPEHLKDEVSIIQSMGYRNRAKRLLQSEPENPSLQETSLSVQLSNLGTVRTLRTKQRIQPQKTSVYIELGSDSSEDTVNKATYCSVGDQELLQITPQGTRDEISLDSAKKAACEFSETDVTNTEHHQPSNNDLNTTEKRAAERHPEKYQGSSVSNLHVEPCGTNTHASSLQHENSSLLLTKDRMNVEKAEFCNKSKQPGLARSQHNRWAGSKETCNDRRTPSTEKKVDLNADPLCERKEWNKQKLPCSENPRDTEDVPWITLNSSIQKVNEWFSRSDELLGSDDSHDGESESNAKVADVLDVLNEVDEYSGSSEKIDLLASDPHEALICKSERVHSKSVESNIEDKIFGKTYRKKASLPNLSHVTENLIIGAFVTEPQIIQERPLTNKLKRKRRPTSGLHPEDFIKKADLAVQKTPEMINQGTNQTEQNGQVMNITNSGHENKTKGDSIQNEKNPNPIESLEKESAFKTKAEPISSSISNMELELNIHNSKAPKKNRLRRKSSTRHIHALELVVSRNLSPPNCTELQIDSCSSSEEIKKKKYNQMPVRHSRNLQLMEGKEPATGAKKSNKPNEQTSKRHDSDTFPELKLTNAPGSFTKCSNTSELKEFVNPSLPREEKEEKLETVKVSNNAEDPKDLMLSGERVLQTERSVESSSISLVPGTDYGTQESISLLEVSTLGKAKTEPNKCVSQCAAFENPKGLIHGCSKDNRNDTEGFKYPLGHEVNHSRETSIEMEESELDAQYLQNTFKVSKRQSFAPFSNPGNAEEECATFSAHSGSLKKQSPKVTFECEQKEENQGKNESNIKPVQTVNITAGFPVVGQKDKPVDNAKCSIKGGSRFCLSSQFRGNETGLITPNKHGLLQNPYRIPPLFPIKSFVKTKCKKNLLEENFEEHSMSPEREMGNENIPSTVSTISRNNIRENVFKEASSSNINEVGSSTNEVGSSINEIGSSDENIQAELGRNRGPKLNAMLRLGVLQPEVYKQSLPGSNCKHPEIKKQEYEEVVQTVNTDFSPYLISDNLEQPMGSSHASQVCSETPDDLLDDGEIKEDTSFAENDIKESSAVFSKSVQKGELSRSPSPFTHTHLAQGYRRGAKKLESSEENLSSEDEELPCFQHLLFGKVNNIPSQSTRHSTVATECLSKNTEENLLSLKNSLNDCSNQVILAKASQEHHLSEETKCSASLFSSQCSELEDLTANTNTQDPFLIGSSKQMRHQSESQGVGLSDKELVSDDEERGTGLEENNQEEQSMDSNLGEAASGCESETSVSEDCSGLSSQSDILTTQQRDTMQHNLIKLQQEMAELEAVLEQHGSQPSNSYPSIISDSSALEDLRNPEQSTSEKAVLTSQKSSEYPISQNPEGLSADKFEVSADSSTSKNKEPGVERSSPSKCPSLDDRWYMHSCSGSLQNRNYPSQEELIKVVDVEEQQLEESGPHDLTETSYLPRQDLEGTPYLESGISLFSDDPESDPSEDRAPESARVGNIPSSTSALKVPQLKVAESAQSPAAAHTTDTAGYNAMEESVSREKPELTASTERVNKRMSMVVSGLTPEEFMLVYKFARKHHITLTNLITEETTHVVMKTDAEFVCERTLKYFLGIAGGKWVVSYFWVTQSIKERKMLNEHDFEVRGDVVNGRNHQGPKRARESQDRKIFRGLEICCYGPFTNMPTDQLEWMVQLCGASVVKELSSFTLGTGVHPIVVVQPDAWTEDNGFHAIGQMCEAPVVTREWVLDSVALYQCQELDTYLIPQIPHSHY
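Fluorescence polarization: His-tagged BRCT (~35 kDa BRCA1 C-terminus, 250 nM) bound to 100 nM fluorescein-labeled phosphorylated 10-aa BACH1 peptide, pH 7.3 phosphate buffer with DTT and Tween 20. Compounds incubated 12 min at room temperature; inhibition read as lowered polarization.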
TsaE inh: inhibitors of E. coli YjeE (TsaE); purified YjeE enzyme, qHTS inhibition assay; 0.05% of 71,000 active; Potency, µM; P0AF67
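Fluorescence polarization of a BODIPY Texas Red–ADP probe (2 uM) bound to purified YjeE (10 uM) was read after 15 min room-temperature incubation with compounds. Loss of polarization marks inhibitors; ADP serves as titrated control.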
BRCT PPI red: inhibitors of human BRCA1 BRCT-phosphoprotein interaction (red fluorophore); AID 892; 0.03% of 75,000 active; P38398; Potency, µM (titrated, usually from 76.9 µM), usual class: inhibitors; BRCT-phosphopeptide binding, red fluorescence polarization
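Fluorescence polarization: 100 nM His-tagged BRCA1 BRCT with 100 nM TAMRA-labelled phospho-BACH1 decapeptide, phosphate buffer pH 7.3 with 150 mM NaCl, DTT, 0.01% Tween 20; 12 min RT. Binding inhibition seen as FP decrease.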
15-hLO inh: inhibitors of human 15-lipoxygenase (ALOX15) | P16050 | purified 15hLO-1, xylenol orange hydroperoxide absorbance | Potency, µM (series often up to 57.1 µM), usual class: inhibitors | 1.4% of 74,000 active; also: nearly all actives have a fitted effect of over 55% in size
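Purified human 15hLO-1 (40 nM) in 25 mM Hepes pH 7.5, 0.01% Triton X-100, preincubated 15 min RT with compound, then 50 uM arachidonic acid for 6 min. Hydroperoxide read by ferrous/xylenol orange, 30 min; 573/405 nm absorbance ratio gave progress.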
Tau fil binding: binds recombinant human tau filaments. 2% of 71,000 active. Potency, µM (top dose mostly 57.1 µM). recombinant tau filaments, thioflavin S fluorescence, 15 h; filaments grown with octadecylsulfate alongside compound. AID 596. P10636;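 also: actives lower thioflavin S fluorescence by blocking filaments or displacing dye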
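ThS-based fibril read: tau 1 uM final, inducer ODS 30 uM final, 37 C for 15 h, ex 450/em 510 nm.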
Of the large screens only hits and unclear results are named; the others gave an inactive call. Calls follow the shape of the dose curve; as a rule, active = well fitted curve in the direction sought with a large enough effect; inconclusive = small, poorly fitted or top-dose-only effect, or another doubt; inactive = no such curve, though single readings can be large; an effect the other way counts as inactive or inconclusive.

O=C(Cn1c(-c2ccccc2)noc1=O)Nc1ccc(S(=O)(=O)N2CCOCC2)cc1	none
O=C1C=CC2=C3c4cc(O)c(O)cc4C[C@@]3(O)COC2=C1O	DNA Pol III inh 0.02µM, TsaE inh inconclusive, Tau fil binding inconclusive (no result: BRCT PPI green, BRCT PPI red, 15-hLO inh)
O=C(O)c1ccncc1.O=C(O)c1ccncc1.[NH2-].[NH2-].[Pt]	none
C/C=C/C1Oc2ccc(OC)cc2N2C(=O)C(C)C(OCOC)C12 (stereo unspecified)	none (no result: DNA Pol III inh, TsaE inh, Tau fil binding)
OCCN1CCN(C(=S)c2ccc(Cl)c(Cl)c2)CC1	none
CC(C)C[C@@H](CC(=O)N[C@@H](CCC(=O)O)CC(=O)O)NC(=O)[C@@H]1CNCC[C@H]1NC(=O)C[C@H](CCCN)NC(=O)C[C@H](Cc1ccccc1)NC(=O)[C@@H]1CCCC[C@H]1N	none (no result: BRCT PPI green, BRCT PPI red, 15-hLO inh)
O=c1c2ccccc2sc2c(CO)ccc(NCCN3CCCCC3)c12	Tau fil binding 3.2µM
CC(/C=C/C=C(C)/C=C/C(=O)O)=C\C=C\C=C(C)\C=C\C=C(C)\C=C\C(=O)O	DNA Pol III inh 2.5µM, 15-hLO inh inconclusive, Tau fil binding 3.2µM
Nc1ccccc1S[C@@H](C[N+](=O)[O-])c1ccc2c(c1)OCO2	15-hLO inh 2.5µM
COc1ccc(NC(=O)c2cc(-c3ccc(C)o3)nc3ccccc23)cc1OC	15-hLO inh 32µM
Cc1ccc2[nH]c3nc(SCCN4CCOCC4)nnc3c2c1	15-hLO inh 2.5µM
N#CCCN1CCN(C(=S)c2ccc(-c3cc(Cl)ccc3Cl)o2)CC1	15-hLO inh inconclusive, Tau fil binding 2.5µM
O=c1cnnc(SCCc2ccccc2)[nH]1	15-hLO inh 4µM, Tau fil binding 7.9µM
CC(C)CCNC(=O)c1cnn2c(C(F)(F)F)cc(-c3ccco3)nc12	15-hLO inh inconclusive, Tau fil binding 16µM
CC1=C(C(=O)Nc2cc(-c3cccc(F)c3)[nH]n2)C2(CCCCC2)OC1=O	Tau fil binding 13µM
CN(C)c1ccc(-c2nc(N(C)Cc3ccco3)c3ccccc3n2)cc1	none
CN(C)c1ccc(-c2ccc3ncnc(NCc4ccccc4)c3c2)cc1	Tau fil binding 2.5µM
CO[C@H]1COC(=O)C/C=C\[C@H](C)[C@H](OC)COC(=O)[C@@H](C)COC(=O)C/C=C\[C@@H]1C	none (no result: DNA Pol III inh, TsaE inh, Tau fil binding)
COc1cc(C(Nc2ccccn2)c2ccc3ccc(C)nc3c2O)cc(OC)c1O (stereo unspecified)	15-hLO inh 13µM, Tau fil binding 13µM
CC(C)NC(=O)N1CCC2(CC1)CCN(S(=O)(=O)c1ccccc1)CC2	none
Cc1c(N=C=O)cccc1N=C=O	none
Cn1cccc1Cc1nnc(SCC(=O)Nc2ccccc2F)n1CCc1ccccc1	15-hLO inh 16µM
Cc1cc(NC(=O)Cc2cccs2)no1	15-hLO inh inconclusive, Tau fil binding 16µM
COC(=O)C/C=C\[C@@H](C)[C@@H](/C=N\OC[C@@H](O)COCc1ccco1)OC	none (no result: DNA Pol III inh, TsaE inh, Tau fil binding)
COc1cc(NC(=O)c2cc3c(C)nc4ccccc4c3o2)cc(OC)c1OC	none
NC1=NC(=Nc2ccccc2)c2ccccc21	Tau fil binding inconclusive
Cc1ccc(-c2ccc(CCC(=O)O)n2NC(=O)c2cccs2)cc1	none
CN(Cc1ccco1)c1ncnc2ccc(-c3cccc(NS(C)(=O)=O)c3)cc12	none
N#CC1=C(N)Oc2cc(O)ccc2C1c1cccs1 (stereo unspecified)	15-hLO inh inconclusive
COCCNc1ncnc2ccc(-c3ccc(N(C)C)cc3)cc12	Tau fil binding 16µM
O=C1c2ccccc2-c2ccc(N(Cc3ccc(Br)cc3)Cc3ccc(Br)cc3)cc21	Tau fil binding 0.63µM
Cc1csc(NC(=O)CSc2nnc(Cc3cccn3C)n2CCc2ccccc2)n1	15-hLO inh 13µM
COc1ccc(NC2c3ncccc3C(=O)N2Cc2ccccc2)c(OC)c1 (stereo unspecified)	Tau fil binding 16µM
O=C(c1ccc2ccccc2c1)N1CCN(c2ccc(O)cc2)CC1	15-hLO inh 3.2µM
COc1cc(-c2nn3c(Cc4ccccc4)nnc3s2)cc(OC)c1OC	none
Cn1c(=O)n(C)c2cc(S(=O)(=O)N3CCOCC3)ccc21	none
CN(C)CCCn1cnc2cc(Cl)c(Cl)cc21	none
Cc1ccc(CNC2=NCCCCC2)n1C	15-hLO inh 20µM
NN(CC(=O)O)CC(=O)O	none
O=c1cc(Nc2ccc3c(c2)OCO3)[nH]c(=O)n1-c1ccc(Br)cc1	Tau fil binding 16µM
CC(=O)c1cccc(NC(=O)Nc2cc3sccc3n2C)c1	15-hLO inh 16µM, Tau fil binding 3.2µM
Cc1nn(-c2ccccc2)c2c1C(c1cccnc1)N1C=C(S(=O)(=O)N3CCCCC3)C=CC1=N2 (stereo unspecified)	Tau fil binding 16µM
CC1=C(C(=O)NC2CCCC(C)C2C)C2(CCCCC2)OC1=O (stereo unspecified)	none
COc1ccc(-c2nn3c(-c4ccco4)nnc3s2)cc1OC	none
COCCN(CCOC)c1nc(C)nc2c1nc(-c1ccccc1)n2CCN(C)C	15-hLO inh 25µM
O=C(O)CCc1ccc(-c2ccccc2)n1CC(=O)O	none
COC(=O)c1ccccc1NC(=O)C1CC(=O)N(c2ccccc2)C1 (stereo unspecified)	none
O=C(O)/C=C/c1ccc(/C=C/C(=O)O)cc1	none
CC(=O)Nc1ccc(N/C=C/C(=O)c2ccco2)cc1	none
CNCCCCCCCCSc1nc(C(C)C)ccc1C(=O)c1cccs1	Tau fil binding 13µM
CC(=O)OC[C@H]1O[C@@H](CCO/N=C2/[C@H]3O[C@@H]3[C@@H](O)[C@H]3[C@H]2CCn2c(=O)n(-c4ccccc4)c(=O)n23)C=C[C@@H]1OC(C)=O	none (no result: DNA Pol III inh, TsaE inh, Tau fil binding)
CCN(CC)c1cccc(O)c1	none
CCCCCC/C=C\CCCCCCCc1cccc(O)c1C(=O)O	15-hLO inh 1.6µM (no result: DNA Pol III inh, TsaE inh, Tau fil binding)
Cc1occc1C(=O)Nc1ccc2ccccc2c1	15-hLO inh inconclusive, Tau fil binding 10µM
O=C1c2ccccc2C(=O)c2c1ccc(C(=O)O)c2-c1ccc2ccccc2c1	Tau fil binding 3.2µM
C[C@@]1(C(=O)O)NCCc2cc(O)c(O)cc21	DNA Pol III inh 7.9µM
N#CC(c1nc2ccccc2nc1N1CCCC1)S(=O)(=O)c1cccs1 (stereo unspecified)	15-hLO inh 10µM
CO[C@@H]1/C=C\CC(=O)N2CCC[C@@H]2C(=O)OC[C@H](C)C(=O)OC[C@H]1C	none (no result: DNA Pol III inh, TsaE inh, Tau fil binding)
O=C(Oc1ccccc1)n1c(=O)oc2ccc(Cl)cc21	none (no result: DNA Pol III inh, TsaE inh, Tau fil binding)
O=C(c1ccc(-c2cccc(C(F)(F)F)c2)o1)N1CCOCC1	none
O=c1[nH]c(=S)c2[nH]c(=O)n(-c3ccccc3)c2[nH]1	none
O=[N+]([O-])c1ccc(Nc2nc3ccccc3s2)cc1	15-hLO inh inconclusive, Tau fil binding 4µM
c1ccc(Cc2nnc3sc(-c4ccco4)nn23)cc1	15-hLO inh inconclusive, Tau fil binding 16µM
O=c1[nH]c2ccccc2n1CCCSCCCn1c(=O)[nH]c2ccccc21	none
COc1ccc(O[C@H]2C=C[C@@H](c3ccccc3)O[C@H]2COC(=O)N2CCCCC2)cc1	none (no result: DNA Pol III inh, TsaE inh, Tau fil binding)
Cc1nn(-c2ccccc2)c2nc(-c3ccncc3)cc(C(=O)NCc3ccco3)c12	15-hLO inh 25µM, Tau fil binding 32µM
